Where “and” joins values, the source holds several entries; their conditions need not be identical. Identical values can stand only once. Out of some 5,500 compounds screened, about 2,000 (36%) were called active. Another 18% or so got no clear call; they are omitted. No stated cut-off is given here; in the data, active means normalized growth mostly below about 0.91 (no sharp cut-off); inconclusive means no clear call, values can overlap the other calls; inactive means mostly above about 0.92. The list shows a part of the results.
Test: chemical genetic growth profiling, strain panel (AID 1159580);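 further: tested at 20 µM; growth read once vehicle control cultures reached saturation at 30 °C; 1 = growth at the plate median or of vehicle wells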
Settings: growth OD

Measured: normalized growth

CCOC(=O)C(C)(C)Oc1ccc(Cl)cc1
inactive: S. cerevisiae deletion strains, locus YJR075W, strain HOC1, stronger effect = lower value 1.01 and 0.998 | S. cerevisiae deletion strains, locus YKL009W, strain mrt4, stronger effect = lower value 1.02 | S. cerevisiae deletion strains, locus YKL068W, stronger effect = lower value 1 | S. cerevisiae deletion strains, locus YKL085W, strain MDH1 (second series), stronger effect = lower value 1.01 | S. cerevisiae deletion strains, locus YKL085W, strain MDH1, stronger effect = lower value 1.01 | S. cerevisiae deletion strains, locus YKL160W, strain elf1, stronger effect = lower value 0.98 | S. cerevisiae deletion strains, locus YKL190W, strain CNB1, stronger effect = lower value 1.01 | S. cerevisiae deletion strains, locus YKR001C, strain vps1, stronger effect = lower value 0.975 | S. cerevisiae deletion strains, locus YKR026C, strain gcn3, stronger effect = lower value 0.974 | S. cerevisiae deletion strains, locus YKR091W, strain srl3, stronger effect = lower value 0.978 | S. cerevisiae deletion strains, locus YLL001W, strain dnm1, stronger effect = lower value 0.987 | S. cerevisiae deletion strains, locus YLL026W, stronger effect = lower value 0.97 | S. cerevisiae deletion strains, locus YLL041C, strain sdh2, stronger effect = lower value 0.983 | S. cerevisiae deletion strains, locus YLR027C, strain aat2, stronger effect = lower value 0.994 | S. cerevisiae deletion strains, locus YLR039C, strain RIC1, stronger effect = lower value 0.986 | S. cerevisiae deletion strains, locus YLR058C, strain SHM2, stronger effect = lower value 1.01 | S. cerevisiae deletion strains, locus YLR102C, strain apc9, stronger effect = lower value 0.996 | S. cerevisiae deletion strains, locus YLR113W, strain HOG1, stronger effect = lower value 0.943 | S. cerevisiae deletion strains, locus YLR221C, strain rsa3, stronger effect = lower value 0.985 | S. cerevisiae deletion strains, locus YLR258W, strain gsy2, stronger effect = lower value 0.986 | S. cerevisiae deletion strains, locus YLR262C, strain YPT6 (second series), stronger effect = lower value 0.965 | S. cerevisiae deletion strains, locus YLR262C, strain YPT6, stronger effect = lower value 0.985 | S. cerevisiae deletion strains, locus YLR268W, strain sec22, stronger effect = lower value 1 | S. cerevisiae deletion strains, locus YLR320W, strain mms22, stronger effect = lower value 0.944 | S. cerevisiae deletion strains, locus YLR330W, strain CHS5, stronger effect = lower value 1 | S. cerevisiae deletion strains, locus YLR342W, strain FKS1 (second series), stronger effect = lower value 0.988 | S. cerevisiae deletion strains, locus YLR342W, strain FKS1, stronger effect = lower value 0.981 | S. cerevisiae deletion strains, locus YLR357W, strain rsc2, stronger effect = lower value 1 | S. cerevisiae deletion strains, locus YLR370C, strain arc18, stronger effect = lower value 0.983 | S. cerevisiae deletion strains, locus YLR371W, strain rom2, stronger effect = lower value 0.971 | S. cerevisiae deletion strains, locus YLR384C, strain iki3, stronger effect = lower value 0.969 | S. cerevisiae deletion strains, locus YLR418C, strain cdc73, stronger effect = lower value 0.985 | S. cerevisiae deletion strains, locus YML016C, strain PPZ1, stronger effect = lower value 1 | S. cerevisiae deletion strains, locus YML032C, strain rad52, stronger effect = lower value 0.992 | S. cerevisiae deletion strains, locus YML120C, strain ndi1, stronger effect = lower value 0.986 | S. cerevisiae deletion strains, locus YML124C, strain tub3, stronger effect = lower value 0.998 | S. cerevisiae deletion strains, locus YMR058W, strain fet3, stronger effect = lower value 0.987 | S. cerevisiae deletion strains, locus YMR078C, strain ctf18, stronger effect = lower value 0.999 | S. cerevisiae deletion strains, locus YMR125W, strain sto1, stronger effect = lower value 0.963 | S. cerevisiae deletion strains, locus YMR129W, stronger effect = lower value 0.994 | S. cerevisiae deletion strains, locus YMR205C, strain PFK2, stronger effect = lower value 0.934 | S. cerevisiae deletion strains, locus YMR223W, strain ubp8, stronger effect = lower value 0.996 | S. cerevisiae deletion strains, locus YMR231W, strain pep5, stronger effect = lower value 0.983 | S. cerevisiae deletion strains, locus YMR307W, strain GAS1, stronger effect = lower value 0.996 | S. cerevisiae deletion strains, locus YNL067W, strain RPL9B, stronger effect = lower value 1.01 | S. cerevisiae deletion strains, locus YNL071W, strain lat1, stronger effect = lower value 0.98 | S. cerevisiae deletion strains, locus YNL128W, strain TEP1, stronger effect = lower value 1.01 | S. cerevisiae deletion strains, locus YNL175C, strain NOP13, stronger effect = lower value 1.01 | S. cerevisiae deletion strains, locus YNL183C, strain NPR1, stronger effect = lower value 0.933 | S. cerevisiae deletion strains, locus YNL197C, strain WHI3, stronger effect = lower value 1.01 | S. cerevisiae deletion strains, locus YNL209W, strain ssb2, stronger effect = lower value 0.992 | S. cerevisiae deletion strains, locus YNL224C, strain SQS1, stronger effect = lower value 0.991 | S. cerevisiae deletion strains, locus YNL233W, strain BNI4, stronger effect = lower value 0.999 | S. cerevisiae deletion strains, locus YNL248C, strain rpa49, stronger effect = lower value 0.979 | S. cerevisiae deletion strains, locus YNL250W, strain rad50, stronger effect = lower value 1.02 | S. cerevisiae deletion strains, locus YNL271C, strain bni1, stronger effect = lower value 0.997 | S. cerevisiae deletion strains, locus YNL298W, strain CLA4, stronger effect = lower value 1 | S. cerevisiae deletion strains, locus YNL307C, strain MCK1, stronger effect = lower value 1 | S. cerevisiae deletion strains, locus YNL322C, strain KRE1 (second series), stronger effect = lower value 0.973 | S. cerevisiae deletion strains, locus YNL322C, strain KRE1, stronger effect = lower value 1.01 and 1 | S. cerevisiae deletion strains, locus YNR049C, strain mso1, stronger effect = lower value 0.985 | S. cerevisiae deletion strains, locus YNR052C, strain pop2, stronger effect = lower value 1 | S. cerevisiae deletion strains, locus YOL006C, strain TOP1, stronger effect = lower value 1.01 | S. cerevisiae deletion strains, locus YOL012C, strain htz1 0.891 | S. cerevisiae deletion strains, locus YOL147C, strain pex11, stronger effect = lower value 0.988 | S. cerevisiae deletion strains, locus YOR001W, strain rrp6, stronger effect = lower value 0.976 | S. cerevisiae deletion strains, locus YOR061W, strain CKA2, stronger effect = lower value 1.01 | S. cerevisiae deletion strains, locus YOR069W, strain VPS5, stronger effect = lower value 1 | S. cerevisiae deletion strains, locus YOR070C, strain gyp1, stronger effect = lower value 0.995 | S. cerevisiae deletion strains, locus YOR080W, strain dia2, stronger effect = lower value 0.97 | S. cerevisiae deletion strains, locus YOR083W, strain WHI5 (second series), stronger effect = lower value 1.03 | S. cerevisiae deletion strains, locus YOR083W, strain WHI5, stronger effect = lower value 0.982 | S. cerevisiae deletion strains, locus YOR106W, strain vam3, stronger effect = lower value 0.999 | S. cerevisiae deletion strains, locus YOR136W, strain idh2, stronger effect = lower value 1 | S. cerevisiae deletion strains, locus YOR144C, strain elg1, stronger effect = lower value 0.995 | S. cerevisiae deletion strains, locus YOR184W, strain ser1, stronger effect = lower value 0.943 | S. cerevisiae deletion strains, locus YOR231W, strain MKK1, stronger effect = lower value 0.94 | S. cerevisiae deletion strains, locus YOR265W, strain rbl2, stronger effect = lower value 0.991 | S. cerevisiae deletion strains, locus YOR270C, strain vph1, stronger effect = lower value 0.987 | S. cerevisiae deletion strains, locus YOR290C, strain snf2, stronger effect = lower value 0.976 | S. cerevisiae deletion strains, locus YOR316C, strain cot1, stronger effect = lower value 0.997 | S. cerevisiae deletion strains, locus YPL051W, strain arl3, stronger effect = lower value 0.984 | S. cerevisiae deletion strains, locus YPL055C, strain LGE1, stronger effect = lower value 0.999 | S. cerevisiae deletion strains, locus YPL078C, strain atp4, stronger effect = lower value 0.985 | S. cerevisiae deletion strains, locus YPL106C, strain sse1, stronger effect = lower value 0.951 | S. cerevisiae deletion strains, locus YPL240C, strain hsp82, stronger effect = lower value 0.988 | S. cerevisiae deletion strains, locus YPL241C, strain CIN2, stronger effect = lower value 0.997 | S. cerevisiae deletion strains, locus YPL256C, strain CLN2, stronger effect = lower value 0.923 | S. cerevisiae deletion strains, locus YPR119W, strain clb2, stronger effect = lower value 0.993 | S. cerevisiae deletion strains, locus YPR141C, strain kar3, stronger effect = lower value 0.992 | S. cerevisiae deletion strains, locus YPR163C, strain tif3, stronger effect = lower value 0.995 | S. cerevisiae deletion strains, locus YPR167C, strain met16, stronger effect = lower value 1 | S. cerevisiae deletion strains, strain wtn01, stronger effect = lower value 0.993 | S. cerevisiae strains, strain wild type, stronger effect = lower value 1
